Measured values taken from the supplement of paper PMC4206461.

The molecules below were run on Pseudomonas aeruginosa PA14 wild type (assay: respiration area under curve with compound as sole nitrogen source, 24 h (OmniLog AUC (arbitrary units)); higher = more respiration / better utilisation as nitrogen source, active = 2000 or more).
Description: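 Biolog Phenotype MicroArray plates PM6-PM8: each di/tripeptide is the sole nitrogen source (IF-0 medium with succinate/ferric citrate and dye mix A). Tetrazolium reduction was read in the OmniLog every 15 min for 24 h at 37°C and summarised as area under the respiration curve (arbitrary units). The paper counts values below 2000 as no respiration and above 8000 as solid respiration. Replicate datasets are averaged.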
`CC[C@H](C)[C@H](N)C(=O)N[C@@H](CCC(N)=O)C(=O)O` (plate: PM6) was tested, and the “respiration area under curve” value was 7450 (active).
With `CSCCC(NC(=O)C(N)C(C)C)C(=O)O` (stereo not given) (plate: PM8) the “respiration area under curve” value was 4440 (active).
In the case of `CC[C@H](C)[C@H](N)C(=O)N[C@@H](Cc1ccc(O)cc1)C(=O)O` (plate: PM6), the “respiration area under curve” value is reported as 2310 (active).
In the case of `CC(C)CC(N)C(=O)NC(CC(=O)O)C(=O)O` (stereo not given) (plate: PM6), the “respiration area under curve” value is reported as 7510 (active).
`CC[C@H](C)[C@H](N)C(=O)N1CCC[C@H]1C(=O)O` (plate: PM6) was tested, and the “respiration area under curve” value was 7460 (active).
With `CC(C)[C@H](N)C(=O)N[C@@H](C)C(=O)O` (plate: PM8) the “respiration area under curve” value was 6590 (active).
With `CSCC[C@H](NC(=O)[C@H](C)N)C(=O)O` (plate: PM8) the “respiration area under curve” value was 6360 (active).
With `CC(C)C[C@H](N)C(=O)N[C@H](CC(C)C)C(=O)O` (plate: PM8) the “respiration area under curve” value was 0 (inactive).
`NC(=O)CC[C@H](NC(=O)[C@@H](N)CCCN=C(N)N)C(=O)O` (plate: PM6) was tested, and the “respiration area under curve” value was 9850 (active).
With `NC(=O)CC[C@H](NC(=O)[C@@H](N)Cc1ccc(O)cc1)C(=O)O` (plate: PM7) the “respiration area under curve” value was 13000 (active).
For `NC(=O)CC[C@H](N)C(=O)NCC(=O)O` (plate: PM6), the “respiration area under curve” value was 7270 (active).
`C[C@H](N)C(=O)N[C@@H](C)C(=O)O` (plate: PM6) was tested, and the “respiration area under curve” value was 8430 (active).
`CC(C)[C@@H](NC(=O)CN)C(=O)O` (plate: PM8) was tested, and the “respiration area under curve” value was 0 (inactive).
With `N[C@@H](Cc1ccccc1)C(=O)N[C@@H](Cc1c[nH]c2ccccc12)C(=O)O` (plate: PM7) the “respiration area under curve” value was 524 (inactive).
In the case of `CSCC[C@H](N)C(=O)N[C@H](C(=O)O)C(C)C` (plate: PM7), the “respiration area under curve” value is reported as 4480 (active).
For `N[C@@H](CO)C(=O)N1CCC[C@H]1C(=O)O` (plate: PM7), the “respiration area under curve” value was 14600 (active).
For `C[C@H](NC(=O)[C@@H](N)Cc1c[nH]c2ccccc12)C(=O)O` (plate: PM7), the “respiration area under curve” value was 5630 (active).
In the case of `N[C@@H](Cc1ccccc1)C(=O)N[C@@H](Cc1ccccc1)C(=O)O` (plate: PM7), the “respiration area under curve” value is reported as 5220 (active).
With `N[C@@H](CC(=O)O)C(=O)N[C@@H](CCC(=O)O)C(=O)O` (plate: PM6) the “respiration area under curve” value was 291 (inactive).
For `CC[C@H](C)[C@H](N)C(=O)N[C@@H](CCSC)C(=O)O` (plate: PM6), the “respiration area under curve” value was 1290 (inactive).
`C[C@H](NC(=O)[C@@H](N)CCC(=O)O)C(=O)O` (plate: PM8) was tested, and the “respiration area under curve” value was 9190 (active).
For `C[C@H](O)[C@@H](NC(=O)CN)C(=O)O` (plate: PM8), the “respiration area under curve” value was 0 (inactive).
For `N[C@@H](Cc1ccccc1)C(=O)N[C@@H](CCC(=O)O)C(=O)O` (plate: PM8), the “respiration area under curve” value was 2920 (active).
For `C[C@H](NC(=O)[C@@H]1CCCN1)C(=O)O` (plate: PM7), the “respiration area under curve” value was 8890 (active).
For `NCC(=O)N[C@@H](Cc1ccccc1)C(=O)O` (plate: PM6), the “respiration area under curve” value was 2760 (active).
For `CC(C)[C@H](N)C(=O)N[C@@H](CCCN=C(N)N)C(=O)O` (plate: PM7), the “respiration area under curve” value was 14300 (active).
With `NC(N)=NCCC[C@H](N)C(=O)N[C@@H](Cc1c[nH]c2ccccc12)C(=O)O` (plate: PM6) the “respiration area under curve” value was 8730 (active).
For `N[C@@H](Cc1ccc(O)cc1)C(=O)N[C@@H](Cc1ccccc1)C(=O)O` (plate: PM7), the “respiration area under curve” value was 6680 (active).
With `NC(=O)CC[C@H](NC(=O)[C@@H](N)CC(=O)O)C(=O)O` (plate: PM8) the “respiration area under curve” value was 9700 (active).
With `O=C(O)CNC(=O)[C@@H]1CCCN1` (plate: PM7) the “respiration area under curve” value was 10100 (active).
For `C[C@H](N)C(=O)N[C@@H](CC(=O)O)C(=O)O` (plate: PM8), the “respiration area under curve” value was 10500 (active).
`N[C@@H](CC(=O)O)C(=O)NCC(=O)O` (plate: PM8) was tested, and the “respiration area under curve” value was 4290 (active).
With `NC(=O)CC[C@H](NC(=O)[C@@H](N)CCC(N)=O)C(=O)O` (plate: PM6) the “respiration area under curve” value was 8430 (active).
With `CC[C@H](C)[C@H](NC(=O)[C@@H]1CCCN1)C(=O)O` (plate: PM8) the “respiration area under curve” value was 7540 (active).
In the case of `O=C(O)[C@@H]1C[C@@H](O)CN1C(=O)[C@@H]1CCCN1` (plate: PM7), the “respiration area under curve” value is reported as 0 (inactive).
For `NC(=O)C[C@H](NC(=O)[C@@H]1CCCN1)C(=O)O` (plate: PM8), the “respiration area under curve” value was 12900 (active).
`N[C@@H](CO)C(=O)N[C@@H](CO)C(=O)O` (plate: PM7) was tested, and the “respiration area under curve” value was 8860 (active).
In the case of `NC(N)=NCCC[C@H](N)C(=O)N[C@@H](CO)C(=O)O` (plate: PM6), the “respiration area under curve” value is reported as 9350 (active).
For `CC[C@H](C)[C@H](N)C(=O)N[C@@H](C)C(=O)O` (plate: PM6), the “respiration area under curve” value was 5290 (active).
With `O=C(O)[C@H](Cc1ccc(O)cc1)NC(=O)[C@@H]1CCCN1` (plate: PM7) the “respiration area under curve” value was 12200 (active).
